We go through six compounds from PubChem BioAssay (NCATS).

Records with an inconclusive call do not appear. Calls of active or inactive are those of the source. Unless noted, the call rests on the fitted dose curve; in most records, active means well fitted curve in either direction with a large enough effect (not every such curve was filed as active); inconclusive means small, poorly fitted or top-dose-only effect, or another doubt; inactive means flat fitted curve, though single readings scatter. Where only a bound is given, the exact number is not on record here.

In test [1] the target is Lysosomal acid glucosylceramidase (Homo sapiens) (UniProt P04062). As to the kind of experiment: Glucocerebrosidase-p2 (AID 348; in the data active means potency below about 10 µM; further: potency means the concentration at half of the fitted maximal effect). To be noted: purified GBA, blue fluorogenic substrate, 40 min. The method, boiled down: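 Normal human glucocerebrosidase (0.2 nM) with blue fluorogenic substrate (80 uM final) in citrate/phosphate pH 5.9 with 10mM sodium taurocholate, 0.01% tween-20; 40 min RT, NaOH/glycine stop; fluorescence Ex 365/Em 440; AC50 from a titration from 0.6 nM upwards.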

Test [2] is described as follows: AP1 Signaling Pathway (AID 357).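 Further: ME-180 reporter cells stimulated with EGF at its EC50 level; on the % scale 0 is the no-effect control and ±100 the full control effect.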 To be noted: ME-180 AP-1-bla reporter, EGF-induced, beta-lactamase ratio, 5 h; at 7.69 µM (top of the series) unless noted. The method, boiled down:
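A ratiometric CCF4 readout (405 nm excitation; 460 and 530 nm emission) quantified AP-1-driven beta-lactamase in ME-180 cells after 5 h with compound and EC50 EGF; AC50 values were derived for activators and inhibitors.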

Test [3] has as its target Cytochrome P450 1A2 (Homo sapiens) (UniProt P05177). As to the kind of experiment: p450-cyp1a2 (AID 410; calls by dose curve; further: potency means the concentration at half of the fitted maximal effect;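 on activity change, negative = inhibition: -100% = full effect of reference inhibitor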). The following applies: recombinant CYP1A2, luciferin-ME demethylation, luminescence; series mostly up to 57 µM. In short, it runs like this: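 Read-out is luminescence from luciferin produced by CYP1A2 demethylation of Luciferin-ME (100uM, at Km). Detection reagent stopped the 60 min NADPH-dependent reaction; signals were normalized to 57 uM furafylline.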

Test [4] in a line: NFAT Signaling Pathway (AID 444).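 Further: carbachol stimulus at about its EC50 of 1 µM final; on the % scale 0 is the no-effect control and ±100 the full control effect.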 To be noted: Jurkat NFAT-bla M1, carbachol, beta-lactamase ratio, 5 h; at 7.69 µM (top of the series) unless noted. In short, it runs like this:
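Jurkat cells with NFAT-driven β-lactamase reporter and co-expressed M1 receptor, stimulated with carbachol (final 1 uM, ~EC50), compound titration, 5 h at 37 °C. CCF4 loaded 1 h at RT; 460/530 nm ratio gave %activity and AC50.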

The nature of test [5]: Stat Signaling Pathway (AID 446).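 Further: ME-180 cervical cancer cells given 40 pM IL-6 alongside compound; SIE-controlled beta-lactamase reporter measured as 460/530 nm FRET emission ratio; on the % scale 0 is the no-effect control and ±100 the full control effect.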 To be noted: ME-180 (cervical carcinoma) SIE beta-lactamase reporter, IL-6 stimulated, 5 h; at 7.69 µM (top of the series) unless noted. The method, boiled down:
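Compound effects on IL-6-induced STAT reporter activity were measured in ME-180 cells. After overnight culture, cells were co-treated with 40 pM IL-6 for 5 hrs before beta-lactamase substrate loading at room temperature.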

Test [6] has as its target Glucocorticoid receptor (Homo sapiens) (UniProt P04150). Description: GR-EFC Redistribution (AID 451; calls by dose curve; further: potency means the concentration at half of the fitted maximal effect). To be noted: CHO-K1 GR-EFC translocation, beta-gal luminescence, 2 h. The method, boiled down: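 CHO-K1 cells expressing nuclear EA and GR-ED fragments of b-gal; compounds titrated up to 46 uM final, 2 h at 37 C. GR nuclear translocation read as complemented b-gal luminescence after 1 h RT detection.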

Test [7] has as its target Mitogen-activated protein kinase 10 (Mus musculus) (UniProt Q61831). Description: JNK3 AlphaScreen Assay (AID 530).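 Further: kinase came from lysate of stimulated human HepG2 cells; signal reports phosphorylation of biotinylated GST-cJun 1-79 at Ser73 with 10 µM ATP; on the % scale 0 is the no-effect control and ±100 the full control effect.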 To be noted: JNK3 lysate, c-Jun phosphorylation; series mostly up to 57.1 µM. In short, it runs like this: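 HepG2 lysate (IL-1b/TNFa pre-activated) + biotin-GST-cJun 1-79 + anti-pSer73 cJun; cpd titration, 15 min RT; ATP 10 uM start; Tris pH 7.6, MgCl2, DTT, vanadate; beads in EDTA buffer; AlphaScreen.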
A general note: In Alpha technology, singlet oxygen from a donor bead excites a nearby acceptor bead.

Test [8] has as its target 3',5'-cyclic-AMP phosphodiesterase 4B (Homo sapiens) (UniProt Q07343). As to the kind of experiment: qHTS Assay for Inhibitors of PDE-IV (AID 607; active means well fitted activation curve with a large enough effect in the main read-out, with a control signal flat, not every such curve was filed as active; further: % of control where 0% means no effect). To be noted: HEK293 ACTOne CNG channel cells, membrane potential fluorescence; series mostly up to 22.9 µM. In short, it runs like this:
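ACTOne HEK293 cells carry a modified cAMP-gated CNG channel and express endogenous PDE4; plated 1000 cells/well, compounds up to 22.9 uM final. Membrane-potential dye fluorescence (ex 535/em 590) was read; parental cells received 10 uM forskolin + 100 uM RO 20-1724.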

Test [9] addresses Cytochrome P450 3A4 (Homo sapiens) (UniProt P08684). Description: qHTS Assay for Activators of Cytochrome P450 3A4 (AID 885; active means well fitted curve in the direction sought with a large enough effect; an effect the other way counts as inactive or inconclusive; further: nearly all actives have a fitted effect of over 65% in size). The following applies: recombinant CYP3A4, Luciferin-PPXE luminescence, 60 min; series mostly up to 57.1 µM. In short, it runs like this:
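CYP3A4 activity: Luciferin-PPXE O-dealkylation, 25uM substrate, 200mM KPO4, RT throughout. Read-out is luciferase luminescence; higher values reflect activation.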
A general note: qHTS replaces the single test concentration by a dilution series.

A short description of test [10]: qHTS Assay for Lipid Storage Modulators (AID 1519; calls by dose curve). The following applies: Drosophila S3 cells, BODIPY lipid droplet/cell ratio, laser cytometry, cells loaded with oleic acid; for activity change, negative = inhibition: at 57.5 µM (top of the series). The method, boiled down: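 Cells seeded at 5,000 per well were treated with compounds over a concentration series and loaded with oleic acid (400 uM, as added). Lipid droplet fluorescence (488 nm excitation, 500-530 nm channel) was read by laser-scanning cytometry and normalized to 20 uM Triacsin C.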

Test [11] can be described thus: Primary qHTS for small molecule stabilizers of the endoplasmic reticulum resident proteome: Secreted ER Calcium Modulated Protein (SERCaMP) assay (AID 1508630; active means well fitted curve in the direction sought with a large enough effect; an effect the other way counts as inactive or inconclusive; further: on the % scale 0 is the no-effect control and ±100 the full control effect). The following applies: SH-SY5Y GLuc-SERCaMP (Gaussia luciferase released on ER calcium loss) secretion, thapsigargin, luminescence; series mostly up to 38.4 µM. The method, boiled down:
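The SH-SY5Y reporter protocol was run at 3 concentrations up to 38.3 uM (primary) or 11 concentrations (follow-up): 16 h compound, 100 nM thapsigargin for 4 h, then extracellular luciferase luminescence.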

Test [12] deals with Cytochrome P450 2C19 (Homo sapiens) (UniProt P33261). As to the kind of experiment: qHTS Assay for Inhibitors and Substrates of Cytochrome P450 2C19 (AID 899; active means well fitted curve in the direction sought with a large enough effect; an effect the other way counts as inactive or inconclusive; further: on the % scale 0 is the no-effect control and ±100 the full control effect; nearly all actives have a fitted effect of over 60% in size). To be noted: recombinant CYP2C19, luciferin-H EGE luminescence; series mostly up to 57.1 µM. The method, boiled down: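 Signal comes from luciferase acting on luciferin released by CYP2C19-mediated hydroxylation of Luciferin-H EGE, 10uM (KM). Assay mix: 5nM enzyme, 50mM KPO4; 60 min at 37C with NADPH regeneration. Data normalized against 57uM ketoconazole.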

Test [13] concerns the target Cytochrome P450 2D6 (Homo sapiens) (UniProt P10635). Description: qHTS Assay for Inhibitors and Substrates of Cytochrome P450 2D6 (AID 891; active means well fitted curve in the direction sought with a large enough effect; an effect the other way counts as inactive or inconclusive; further: potency means the concentration at half of the fitted maximal effect; nearly all actives have a fitted effect of over 60% in size). The following applies: recombinant CYP2D6, luciferin-ME EGE luminescence; series mostly up to 57.1 µM. The method, boiled down:
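Luminescent read-out of luciferin formed by 5 nM human CYP2D6 demethylating 30 uM Luciferin-ME EGE (Km level) over 60 min at room temperature after NADPH regeneration addition. Data normalized to full inhibition by 1.43 uM quinidine.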

[14] abbreviates: measured here: cell count channel max response.
[15] abbreviates: measured here: lipid channel max response.

Sequence of Lysosomal acid glucosylceramidase (Homo sapiens) (P04062 whole entry, looked up): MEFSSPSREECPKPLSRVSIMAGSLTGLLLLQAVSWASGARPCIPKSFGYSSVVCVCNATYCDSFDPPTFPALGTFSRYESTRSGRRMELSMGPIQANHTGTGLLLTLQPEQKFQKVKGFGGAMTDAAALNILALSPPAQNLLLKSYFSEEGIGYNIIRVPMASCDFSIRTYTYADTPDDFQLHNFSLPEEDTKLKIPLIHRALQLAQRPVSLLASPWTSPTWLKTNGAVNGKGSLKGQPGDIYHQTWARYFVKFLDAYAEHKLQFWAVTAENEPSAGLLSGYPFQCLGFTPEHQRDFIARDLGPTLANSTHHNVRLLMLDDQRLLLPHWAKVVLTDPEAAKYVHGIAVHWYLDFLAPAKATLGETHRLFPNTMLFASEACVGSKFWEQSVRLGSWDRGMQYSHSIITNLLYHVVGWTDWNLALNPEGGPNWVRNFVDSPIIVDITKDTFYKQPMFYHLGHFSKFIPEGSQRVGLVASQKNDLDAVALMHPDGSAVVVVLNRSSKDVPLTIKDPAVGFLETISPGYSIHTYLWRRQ
Sequence of Cytochrome P450 1A2 (Homo sapiens) (P05177 whole entry, looked up): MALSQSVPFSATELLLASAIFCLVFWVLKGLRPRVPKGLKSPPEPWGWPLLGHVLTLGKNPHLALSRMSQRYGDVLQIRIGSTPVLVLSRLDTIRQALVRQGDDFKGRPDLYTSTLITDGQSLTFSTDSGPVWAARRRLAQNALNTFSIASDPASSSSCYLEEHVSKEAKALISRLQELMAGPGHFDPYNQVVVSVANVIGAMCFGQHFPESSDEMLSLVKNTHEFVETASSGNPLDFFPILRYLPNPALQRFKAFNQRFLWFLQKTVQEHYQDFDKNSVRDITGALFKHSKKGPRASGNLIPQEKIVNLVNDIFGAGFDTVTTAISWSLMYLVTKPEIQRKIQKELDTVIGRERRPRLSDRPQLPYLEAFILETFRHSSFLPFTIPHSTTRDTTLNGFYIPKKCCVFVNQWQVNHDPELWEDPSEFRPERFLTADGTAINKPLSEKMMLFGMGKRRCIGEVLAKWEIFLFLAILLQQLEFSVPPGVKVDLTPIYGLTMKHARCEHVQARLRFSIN
Sequence of Glucocorticoid receptor (Homo sapiens) (P04150 whole entry, looked up, the tested form may be a part): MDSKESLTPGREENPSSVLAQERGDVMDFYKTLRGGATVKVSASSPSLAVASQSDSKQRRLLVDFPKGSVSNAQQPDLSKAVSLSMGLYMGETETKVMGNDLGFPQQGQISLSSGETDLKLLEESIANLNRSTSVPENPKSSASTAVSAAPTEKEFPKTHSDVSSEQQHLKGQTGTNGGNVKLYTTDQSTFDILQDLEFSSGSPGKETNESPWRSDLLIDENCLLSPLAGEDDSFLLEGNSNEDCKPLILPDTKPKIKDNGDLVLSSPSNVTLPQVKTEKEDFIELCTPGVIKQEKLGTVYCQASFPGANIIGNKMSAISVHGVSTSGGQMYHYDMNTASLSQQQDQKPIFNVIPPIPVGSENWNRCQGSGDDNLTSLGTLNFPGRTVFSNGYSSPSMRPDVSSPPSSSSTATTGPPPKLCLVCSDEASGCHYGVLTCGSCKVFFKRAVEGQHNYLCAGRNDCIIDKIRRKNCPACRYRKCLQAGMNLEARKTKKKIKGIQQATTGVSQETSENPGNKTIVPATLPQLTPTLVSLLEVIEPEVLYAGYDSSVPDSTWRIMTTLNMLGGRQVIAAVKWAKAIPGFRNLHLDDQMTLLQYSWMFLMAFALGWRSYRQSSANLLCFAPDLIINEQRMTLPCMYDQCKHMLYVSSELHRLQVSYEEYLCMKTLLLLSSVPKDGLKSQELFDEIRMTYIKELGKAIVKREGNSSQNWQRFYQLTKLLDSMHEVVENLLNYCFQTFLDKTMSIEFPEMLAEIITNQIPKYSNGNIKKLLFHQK
Sequence of Cytochrome P450 3A4 (Homo sapiens) (P08684 whole entry, looked up): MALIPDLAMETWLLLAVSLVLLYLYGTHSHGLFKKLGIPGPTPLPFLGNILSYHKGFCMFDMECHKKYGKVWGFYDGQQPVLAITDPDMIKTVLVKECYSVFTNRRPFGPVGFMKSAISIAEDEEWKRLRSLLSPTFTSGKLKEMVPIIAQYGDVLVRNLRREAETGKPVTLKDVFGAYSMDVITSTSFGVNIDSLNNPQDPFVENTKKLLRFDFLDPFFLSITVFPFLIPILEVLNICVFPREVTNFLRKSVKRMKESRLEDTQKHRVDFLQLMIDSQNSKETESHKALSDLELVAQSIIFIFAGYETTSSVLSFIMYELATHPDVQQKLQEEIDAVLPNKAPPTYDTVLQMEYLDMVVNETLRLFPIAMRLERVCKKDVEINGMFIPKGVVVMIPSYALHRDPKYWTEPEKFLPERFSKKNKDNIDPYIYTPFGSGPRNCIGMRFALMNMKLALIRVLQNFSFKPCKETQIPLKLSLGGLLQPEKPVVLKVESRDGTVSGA
Sequence of 3',5'-cyclic-AMP phosphodiesterase 4B (Homo sapiens) (Q07343 whole entry, looked up): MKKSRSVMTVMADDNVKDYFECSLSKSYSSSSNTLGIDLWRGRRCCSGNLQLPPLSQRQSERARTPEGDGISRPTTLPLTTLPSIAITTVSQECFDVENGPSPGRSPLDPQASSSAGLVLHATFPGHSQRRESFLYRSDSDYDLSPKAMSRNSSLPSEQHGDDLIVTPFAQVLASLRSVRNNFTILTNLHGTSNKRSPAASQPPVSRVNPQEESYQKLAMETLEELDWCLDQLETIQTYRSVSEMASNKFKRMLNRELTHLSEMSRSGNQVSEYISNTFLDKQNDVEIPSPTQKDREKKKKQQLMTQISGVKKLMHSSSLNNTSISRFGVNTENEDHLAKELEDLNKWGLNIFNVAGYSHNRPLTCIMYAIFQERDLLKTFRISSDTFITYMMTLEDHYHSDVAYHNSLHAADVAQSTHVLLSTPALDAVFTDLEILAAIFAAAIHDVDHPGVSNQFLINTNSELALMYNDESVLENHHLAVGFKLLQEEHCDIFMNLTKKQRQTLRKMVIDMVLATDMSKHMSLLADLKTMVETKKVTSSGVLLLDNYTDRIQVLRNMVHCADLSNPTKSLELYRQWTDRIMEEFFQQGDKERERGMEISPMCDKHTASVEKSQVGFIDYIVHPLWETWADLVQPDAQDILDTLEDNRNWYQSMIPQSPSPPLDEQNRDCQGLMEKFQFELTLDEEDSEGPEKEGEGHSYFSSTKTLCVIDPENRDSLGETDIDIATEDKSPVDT
Sequence of Cytochrome P450 2D6 (Homo sapiens) (P10635 whole entry, looked up): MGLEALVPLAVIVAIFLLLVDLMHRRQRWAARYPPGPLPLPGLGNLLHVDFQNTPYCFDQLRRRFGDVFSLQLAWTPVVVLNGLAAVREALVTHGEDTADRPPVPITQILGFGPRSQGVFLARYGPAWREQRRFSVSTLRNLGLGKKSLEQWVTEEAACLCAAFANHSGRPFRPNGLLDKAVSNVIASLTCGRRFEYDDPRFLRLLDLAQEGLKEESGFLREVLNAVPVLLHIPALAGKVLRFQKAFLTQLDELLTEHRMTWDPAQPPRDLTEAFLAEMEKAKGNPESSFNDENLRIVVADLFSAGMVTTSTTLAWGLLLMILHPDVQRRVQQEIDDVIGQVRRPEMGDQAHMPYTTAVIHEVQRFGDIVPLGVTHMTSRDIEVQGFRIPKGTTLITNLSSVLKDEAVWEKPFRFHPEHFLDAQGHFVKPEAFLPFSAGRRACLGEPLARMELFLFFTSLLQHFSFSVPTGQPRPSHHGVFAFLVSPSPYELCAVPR
Sequence of Cytochrome P450 2C19 (Homo sapiens) (P33261 whole entry, looked up): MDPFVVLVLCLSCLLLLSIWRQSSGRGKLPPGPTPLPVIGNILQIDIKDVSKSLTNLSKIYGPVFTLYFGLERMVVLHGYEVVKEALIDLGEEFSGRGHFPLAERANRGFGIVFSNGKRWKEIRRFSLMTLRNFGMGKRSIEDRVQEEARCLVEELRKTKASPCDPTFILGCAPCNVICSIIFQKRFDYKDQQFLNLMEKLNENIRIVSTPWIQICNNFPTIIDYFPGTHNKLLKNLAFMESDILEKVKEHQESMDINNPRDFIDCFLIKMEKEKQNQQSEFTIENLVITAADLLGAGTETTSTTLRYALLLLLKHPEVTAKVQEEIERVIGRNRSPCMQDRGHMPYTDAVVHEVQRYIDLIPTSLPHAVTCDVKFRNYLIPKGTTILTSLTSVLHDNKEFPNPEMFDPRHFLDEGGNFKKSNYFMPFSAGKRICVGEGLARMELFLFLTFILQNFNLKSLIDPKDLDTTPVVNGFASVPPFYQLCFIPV

Consider `CS(=O)(=O)N1CCC2(CC1)CN(C(=O)Nc1cccc(C#N)c1)C2`, for which the results for the Potency in [1] and in test [6] were > 11.4 µM (inactive) and > 46 µM (inactive), respectively. Further, the values for the activity change, negative = inhibition in [2], in test [4] and in test [10] were -6.48% (inactive), 14.4% (inactive) and 1.36% (inactive), respectively. For the same compound, the Potency entry in [3], in test [8], in [9] and in [11] was “inactive” each time. The activity, negative = inhibition in test [5] is -5.8% (inactive). In test [7], the compound was called inactive. For the same compound, the max response in test [10] (setting [14]) worked out at 4.56%; in test [10] (setting [15]), 8.61%.

Turning to `COCC(=O)N1CCC2(CCCN(C(=O)Nc3ccc(OC)cc3)C2)CC1`, the Potency in test [1] is > 11.4 µM (inactive); in [6], > 46 µM (inactive). The activity change, negative = inhibition in test [2] is -3.98% (inactive); in [4], 13.5% (inactive); in test [10], 5.43% (inactive). The Potency entry in test [3], in [8], in [9], in test [12] and in test [11] was “inactive” throughout. For the same compound, the activity, negative = inhibition in test [5] was -3.45% (inactive). Besides, the outcome in [7] was inactive. Moreover, the max response in test [10] (setting [14]) was 13.8%; in test [10] (setting [15]), 18.7%.

As for `Cc1noc(C)c1C(=O)N1CCC[C@@]2(CCN(Cc3ccccc3)C2)C1`, the Potency was > 11.4 µM (inactive) in test [1], > 46 µM (inactive) in test [6] and 7.94 µM (active) in test [13]. For the same compound, the activity change, negative = inhibition is -8.33% (inactive) in [2], 4.21% (inactive) in test [4] and 2.65% (inactive) in [10]. Besides, the Potency result in test [3], in test [8], in [9] and in test [11] was “inactive” each time. Further, the activity, negative = inhibition in [5] was 3.42% (inactive). Moreover, the compound was called inactive in test [7]. Moreover, the max response in [10] (setting [14]) stood at 16.8%; in test [10] (setting [15]), 22.2%.

Turning to `Cc1noc(C)c1C(=O)N1CCC2(CCCN(C(=O)Nc3cccc(F)c3)C2)CC1`, the Potency in [1] is > 11.4 µM (inactive); in test [3], 15.8 µM (active); in test [6] it was > 46 µM (inactive). Moreover, the values for the activity change, negative = inhibition in test [2], in test [4] and in [10] were -3.17% (inactive), -8.48% (inactive) and 5.45% (inactive), respectively. The activity, negative = inhibition in [5] was -0.0561% (inactive). Further, the compound was called inactive in test [7]. Further, the Potency result in [8], in [9] and in test [11] was “inactive” throughout. The max response in [10] (setting [14]) was 9.33%; in [10] (setting [15]), 19.9%.

Turning to `O=C(c1ccncc1)N1CCC2(CC1)CCN(C(c1ccccc1)c1ccccc1)CC2`, the Potency in test [1] was > 11.4 µM (inactive); in test [3], 12.6 µM (active); in test [6], > 46 µM (inactive); in [13], 3.16 µM (active). Also, the activity change, negative = inhibition in test [2] was -0.963% (inactive); in [4], -18.3% (inactive); in [10] it was 2.53% (inactive). For the same compound, in test [5], the activity, negative = inhibition was 5% (inactive). The compound was classed as inactive in test [7]. Further, the Potency entry in test [8] and in [11] was “inactive” in each case. For the same compound, the max response in test [10] (setting [14]) stood at 0.243%; in test [10] (setting [15]), 4.49%.

Take `COc1ccc(C(=O)N2CCC[C@@]3(CCN(Cc4ccc(C#N)cc4)C3)C2)cc1`: the Potency in test [1] was > 11.4 µM (inactive); in [6] it was > 46 µM (inactive). In addition, the activity change, negative = inhibition in test [2] is -1.6% (inactive); in test [4], -4.67% (inactive); in [10], 3.64% (inactive). The Potency entry in [3], in test [8], in test [9] and in test [11] was “inactive” each time. For the same compound, the activity, negative = inhibition in test [5] is 3.73% (inactive). In addition, in [7], the outcome was inactive. Further, the max response in test [10] (setting [14]) was determined as 10.2%; in test [10] (setting [15]), 17.8%.
